{
  "source": "PubChem BioAssay (EPA / NIEHS)",
  "note": "The source made the active and inactive calls. The calls were made as follows: active = hit-call score of the fitted dose curve at least 0.9, where 1 is the maximum; inactive = score below 0.9.",
  "data": [
    {"test": "ATG_GLI_CIS: Attagene CIS-FACTORIAL HepG2 Assay for human Zinc Finger Protein GLI1 (AID 2282945)", "details": "HepG2, Attagene cis-factorial reporter mRNA, GLI element; actives raise or lower the signal", "in_short": "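Bidirectional curve fits relative to DMSO, using reporter mRNA levels from RT-PCR plus capillary electrophoresis. Cells were HepG2 transiently carrying cis-regulated reporter constructs, harvested 24 h after dosing.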", "values": [
      {"smiles": "CO[Si](C)(OC)c1ccccc1", "outcome": "inactive"},
      {"smiles": "COc1ccc(OC)c(OC)c1", "outcome": "inactive"},
      {"smiles": "CN(C)CCOCCN(C)C", "outcome": "inactive"},
      {"smiles": "CCC/C=C/C=O", "outcome": "inactive"},
      {"smiles": "CC(=O)O[C@]1(C(C)=O)CC[C@H]2[C@@H]3C[C@H](C)C4=CC(=O)CC[C@]4(C)[C@H]3CC[C@@]21C", "outcome": "inactive"},
      {"smiles": "CCc1ccc(C=O)cc1", "outcome": "inactive"},
      {"smiles": "O=C(O)c1cn(-c2ccc(F)cc2)c2cc(N3CCNCC3)c(F)cc2c1=O", "outcome": "inactive"},
      {"smiles": "c1ccc2c(c1)c1cccc3ccc4cccc2c4c31", "outcome": "inactive"},
      {"smiles": "Cc1ccc(C=O)cc1", "outcome": "inactive"},
      {"smiles": "Cc1cccc(C)c1[N+](=O)[O-]", "outcome": "inactive"},
      {"smiles": "COc1nc(C)nc(N)n1", "outcome": "inactive"},
      {"smiles": "CCCCCCCCCCCCOCCO", "AC50": "60.7 µM (active)"},
      {"smiles": "Clc1sc(Cl)c(Cl)c1Cl", "outcome": "inactive"},
      {"smiles": "NC(N)=NC(=O)c1nc(Cl)c(N)nc1N", "outcome": "inactive"},
      {"smiles": "O=c1[nH]c(=O)n([C@H]2CCCO2)cc1F", "outcome": "inactive"},
      {"smiles": "CCC(O)CO", "note": "(stereo not drawn)", "outcome": "inactive"},
      {"smiles": "CO[Si](CCCn1c(=O)n(CCC[Si](OC)(OC)OC)c(=O)n(CCC[Si](OC)(OC)OC)c1=O)(OC)OC", "outcome": "inactive"},
      {"smiles": "Nc1cc(N)cc(C(=O)O)c1", "outcome": "inactive"},
      {"smiles": "CCCC(=O)OCCC(C)CCC=C(C)C", "note": "(stereo not drawn)", "outcome": "inactive"},
      {"smiles": "O=C(O)c1cccc(C(F)(F)F)c1", "outcome": "inactive"},
      {"smiles": "CC[Si](OC(C)=O)(OC(C)=O)OC(C)=O", "outcome": "inactive"},
      {"smiles": "O=S(=O)(O)NC1CCCCC1", "outcome": "inactive"},
      {"smiles": "CCCCCCCCC=O", "outcome": "inactive"},
      {"smiles": "CCCCOCCOCCSC#N", "outcome": "inactive"},
      {"smiles": "CCCCCCCCCCCCSC", "outcome": "inactive"},
      {"smiles": "CN1[C@@H]2CC(OC(=O)[C@H](CO)c3ccccc3)C[C@H]1[C@@H]1O[C@@H]12", "note": "(stereo partly drawn)", "outcome": "inactive"},
      {"smiles": "O=C(O)C[C@H](O)C[C@H](O)/C=C/c1c(C2CC2)nc2ccccc2c1-c1ccc(F)cc1", "outcome": "inactive"},
      {"smiles": "CCn1c2ccccc2c2cc(N)ccc21", "outcome": "inactive"},
      {"smiles": "COc1cccc(OC)c1", "outcome": "inactive"},
      {"smiles": "CCC(=O)OCc1ccccc1", "outcome": "inactive"},
      {"smiles": "O=[N+]([O-])c1ccc(C=Cc2ccc([N+](=O)[O-])cc2S(=O)(=O)O)c(S(=O)(=O)O)c1", "outcome": "inactive"},
      {"smiles": "CC(C)C1CCC(O)CC1", "note": "(stereo not drawn)", "outcome": "inactive"},
      {"smiles": "CC(=O)O[C@H](CC(=O)[O-])C[N+](C)(C)C", "outcome": "inactive"},
      {"smiles": "C=C(C)C(=O)OCCOC(=O)CC(C)=O", "outcome": "inactive"},
      {"smiles": "O=C=NC1CCC(CC2CCC(N=C=O)CC2)CC1", "note": "(stereo not drawn)", "AC50": "174 µM (active)"},
      {"smiles": "O=c1cc(-c2ccccc2)oc2cc(O)cc(O)c12", "outcome": "inactive"},
      {"smiles": "O=c1[nH]nnc2ccccc12", "outcome": "inactive"},
      {"smiles": "OCCOc1cccc(OCCO)c1", "outcome": "inactive"}
    ]}
  ]
}
